Screens deposited in PubChem BioAssay by several laboratories.
Only some compounds are listed: those with a hit (about 2.2% of all), similar ones and a draw of the others.
Efflux pump mplx: inhibitors of Candida efflux pumps in yeast, primary screen, S. cerevisiae, Nile Red, multiplex; S. cerevisiae Candida pump triplex; inhibition, % at 10 µM; 330,000 compounds, 0.44% hits;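 active = plate passing quality check with inhibition over a set limit, or well fluorescence over plate mean plus 4 SD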;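 note: Nile Red retained in pooled yeast measured as flow cytometry median fluorescence; 0% = buffer negative control and 100% = Enniatin B positive control; higher means more Nile Red kept so more efflux inhibition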
Mot1-301 SUMO: yeast Mot1-301 growth rescue at high temperature, primary screen, SUMOylation pathway inhibitor project, S. cerevisiae, ATP luminescence, 38.5C; S. cerevisiae Mot1-301 growth rescue; percent above DMSO median, 100 means doubled; growth rescue, % at 18.8 µM; 320,000 compounds, 1% hits;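 active = every valid replicate shows activation above 250% relative to neutral control wells; inactive = the rest, any valid replicate at or below 250%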;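 note: OY570 slx delta 5 strain wells were the positive control but not used for scaling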
sPLA2-III inh: human group III sPLA2 inhibitors, primary screen, biochemical, QFRET, BODIPY PC-A2 liposome substrate; Group 3 secretory phospholipase A2 (Homo sapiens), Q9NZ20; QFRET BODIPY PC-A2 liposome hydrolysis, fluorescence; inhibition, % at 12.2 µM; 370,000 compounds, 0.56% hits;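 active = inhibition above mean plus 3 SD of compounds lying within the high and low control bounds, cut at about 19% in these data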;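 note: 0% = median of test compound wells and 100% = no enzyme DMSO wells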
Target sequence (Q9NZ20 whole entry, looked up): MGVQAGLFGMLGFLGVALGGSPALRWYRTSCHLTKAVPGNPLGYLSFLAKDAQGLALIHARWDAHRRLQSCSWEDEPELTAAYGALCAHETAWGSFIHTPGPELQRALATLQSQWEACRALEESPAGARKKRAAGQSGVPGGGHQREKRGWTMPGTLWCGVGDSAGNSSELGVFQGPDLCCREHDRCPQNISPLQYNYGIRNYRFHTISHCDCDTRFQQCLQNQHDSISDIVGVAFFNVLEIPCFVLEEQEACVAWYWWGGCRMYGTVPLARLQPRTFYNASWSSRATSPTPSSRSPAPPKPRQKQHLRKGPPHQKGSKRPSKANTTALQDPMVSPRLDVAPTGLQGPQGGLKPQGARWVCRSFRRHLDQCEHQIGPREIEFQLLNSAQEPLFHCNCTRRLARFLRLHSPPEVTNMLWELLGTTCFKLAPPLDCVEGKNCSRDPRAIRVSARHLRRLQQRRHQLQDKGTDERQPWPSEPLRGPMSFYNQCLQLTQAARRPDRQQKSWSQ
SKN-1 inh: suppressors of acrylamide-induced Pgst-4::GFP reporter in worms, primary screen, SKN-1 inhibitor project, whole organism, uHTS, GFP/RFP fluorescence ratio, strain VP596. C. elegans VP596 Pgst-4::GFP/RFP ratio, 24 h. inhibition, % at 21.8 µM. 360,000 compounds, 0.49% hits. AID 624304, 2012;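 active = interference check ratio from 0.5 to 1.5 plus GFP to RFP signal ratio inhibition reaching or exceeding a fixed threshold, cut at about 30% in these data, passing the limit was not always enough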
* = called active by the depositor; . = no result given.

SMILES | Efflux pump mplx | Mot1-301 SUMO | sPLA2-III inh | SKN-1 inh
COC(=O)[C@@H](Cc1ccc(O)cc1)NC(=O)[C@H]1O[C@@H](n2cnc3c(=O)[nH]c(N)nc32)[C@H](O)[C@@H]1O | . | . | 4 | .
O=C(NNC(=O)c1ccncc1)Nc1cccc([N+](=O)[O-])c1 | 0 | 430* | 4 | 10
O=C(C(=O)N1CCC(CNC(=O)c2ccccc2F)CC1)c1cc2ccccc2o1 | . | . | 2 | .
CN(C)/N=C/c1ccc(/C=N/NC(N)=S)o1 | 0 | 422* | 5 | 4
O=C(/C=C/Nc1ccc(F)c(Cl)c1)c1ccco1 | 0 | -3 | -8 | 75*
CC(=O)NCCn1c(C)cc2ccccc21 | 0 | -17 | 2 | 49*
Clc1ccc(-c2nc3cc(CN4CCCCC4)ccc3o2)cc1 | 0 | 23 | 5 | 77*
c1cncc(-c2ccc3ncnc(NCc4ccc5c(c4)OCO5)c3c2)c1 | 0 | -24 | 0 | -1
CC(C)c1ccc(NC(=O)Nc2nc(C(N)c3ccccc3)cs2)cc1 (centres undefined) | . | . | 17 | 6
COc1ccc(CCNC(=O)C2CCN(C(=O)c3ccc([N+](=O)[O-])cc3)CC2)cc1 | 0 | 314* | 0 | 2
COc1ccc(-c2csc(N(CC(C)C)C(=O)c3ccco3)n2)cc1 | 0 | 218 | 0 | -6
CCOc1ccc2nc(N(CCN(C)C)C(=O)c3cc4ccccc4cc3OC)sc2c1 | 0 | -29 | . | 38*
C=C(NC(=O)C(=C)NC(=O)c1csc(C2=NC3c4csc(n4)C4NC(=O)c5csc(n5)C([C@@](C)(O)C(C)O)NC(=O)C5CSC(=N5)/C(=C\C)NC(=O)C(C(C)O)NC(=O)c5csc(n5)[C@]3(CC2)NC(=O)C(C)NC(=O)C(=C)NC(=O)C(C)NC(=O)C(C(C)CC)NC2C=Cc3c(C(C)O)cc(nc3C2O)C(=O)OC4C)n1)C(N)=O (some centres undefined) | 1.1* | 11 | . | .
COc1ccccc1Nc1nc(NCCCCO)nc(N2CCCC2)n1 | 0 | -2 | -47 | 2
Fc1ccc(-c2csc(Nc3ccccn3)n2)c(F)c1 | 0 | 31 | -1 | 60*
Fc1ccc(CSc2ccc(-c3ccc4c(c3)OCO4)nn2)cc1 | 0 | -17 | 6 | -1
COC(=O)N/N=C/c1ccc(-c2cc(Cl)ccc2Cl)o1 | 1 | 28 | 0 | 0
CSc1ccccc1NC(=O)CSc1nnc(CNC(=O)c2ccccc2F)n1C | 0 | 308* | 5 | 12
Fc1ccc(-c2cn3cc(C(F)(F)F)cc(Cl)c3n2)cc1 | 0 | 8 | -2 | 35*
Cc1noc(C)c1C(=O)N1CCC1(C)C(=O)NS(=O)(=O)c1cccc(OC(F)F)c1 (centres undefined) | . | . | 3 | 14
CCCCCCCCN1C(=O)[C@@H](CC(=O)NCCCOC)C[C@@]2(C(=O)OC)C1=C[C@H](C1CCCC1)O[C@@H]2C | . | . | -10 | .
CCN1/C(=C/c2cc[n+](C)cc2)C=Cc2cc(C)ccc21 | 2 | -21 | 9 | 8
CCN1C(c2ccccc2)=C(c2ccccc2)S/C1=C\C=C1/SC(=S)N(C)C1=O | 0 | -32 | 12 | 50*
CC(C)CCOc1cccc(OCC(=O)Nc2ccncc2)c1 | 0 | 317* | -9 | 13
Cc1ccc(N(C(=O)CNC(=O)c2ccco2)C(C(=O)NC2CCCCC2)c2cccnc2)cc1C (centres undefined) | 0 | -2 | 1 | 4
SMILES | Efflux pump mplx | Mot1-301 SUMO | sPLA2-III inh | SKN-1 inh
CCSc1nc(N)nc2c1ncn2C1OC(CO)C(O)C1O (centres undefined) | . | . | 10 | -9
CCCCCCn1c(N2CCC(C(N)=O)CC2)nc2c1c(=O)n(C)c(=O)n2C | 0 | . | -1 | 45*
CC(C)CCNC(=O)NC(=O)COc1c(F)c(F)cc(F)c1F | 0 | 8 | -1 | 60*
CCCNCc1cc(Cl)c(OCC)c(Cl)c1 | 0 | 18 | 0 | 42*
Cc1nc2ccc(S(=O)(=O)NC(C(=O)N3CCCC3)C(C)C)cc2s1 (centres undefined) | 0 | . | 4 | 6
Cc1nc(Nc2cccc(Cl)c2)c2oc3ccccc3c2n1 | 0 | -7 | -3 | 15
O=C(c1ccncc1)N1CCN(C2CCC(c3ccccc3)CC2)CC1 (centres undefined) | 0 | 305* | -7 | 5
COc1ccccc1NC(=S)NC(NC(=O)c1ccco1)C(Cl)(Cl)Cl (centres undefined) | 0 | -8 | 0 | 0
CC(C)(C)C(=O)NC(=S)Nc1ccc(Cl)c(C(=O)O)c1 | 0 | 17 | 8 | 4
O=C(COc1cc(F)ccc1[N+](=O)[O-])Nc1ccc(N2CCCCC2)cc1 | 0 | 228 | -4 | -4
